102 compounds from PubChem BioAssay AID686978 (National Center for Advancing Translational Sciences (NCATS), 2013) can be followed below.

Values joined by “and” are separate entries in the source; they are usually repeats but may differ in a detail not shown here. Equal values may be shown once. About 64,000 (15%) of roughly 420,000 compounds were called active. Another 27% or so got no clear call; they are omitted. Calls follow the shape of the dose curve; as a rule, active = well fitted inhibition curve with a large enough effect; inconclusive = small, poorly fitted or top-dose-only effect; inactive = flat fitted curve, though single readings scatter. The list is a sample of the results. Entries that show only a call come without a potency.
Potency is read from the fitted curve at half-maximal effect.

A short description of this test: qHTS for Inhibitors of human tyrosyl-DNA phosphodiesterase 1 (TDP1): qHTS in cells in absence of CPT. Also: nearly all actives have a fitted effect of over 55% in size. The note with it: DT40 Tdp1-/- hTDP1 cells, no CPT, ATP luminescence, 48 h; activity change, negative = growth inhibition: at 46.2 µM (top of the series). A digest of the protocol: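 Growth kinetics read by CellTiter-Glo luminescence after ≥48 hr at 37 °C. Cells: DT40 Tdp1-/- stably carrying human TDP1, 400 per well, compound exposure in the absence of CPT (DMSO vehicle).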
A general note: qHTS replaces the single test concentration by a dilution series.
Turning to `Cc1ccc2c(=O)cc(C(=O)NCCc3ccc(S(N)(=O)=O)cc3)oc2c1C`, the Potency result is “inactive”.
As for `COc1ccc(CNC(=O)C(=O)N2CCC3(CC2)OCCN3S(=O)(=O)c2ccc(C)cc2)cc1`, the Potency result was “inactive”.
The value for `CC(=O)NCC(O)c1ccc([N+](=O)[O-])cc1` (configuration not stated) was “inactive”; that for `Cc1cc(C)cc(N(CC(=O)Nc2c(C)n(C)n(-c3ccccc3)c2=O)S(C)(=O)=O)c1` was “inactive”; that for `O=C(CN1CCN(c2ccccc2F)CC1)c1ccc2c(c1)OCO2` was “inactive”.
For `CCOC(=O)c1nnn(-c2nonc2-n2cccc2)c1CN1CCOCC1`, the Potency entry is “inactive”.
With `COc1ccccc1NS(=O)(=O)c1ccc(C)c(C(=O)NCC(c2ccco2)N(C)C)c1` (configuration not stated), the Potency result was “inactive”.
Consider `CCc1nn(CC(=O)Nc2cccc(C)c2C)c(=O)c2cc3sccc3n12`, for which the Potency result was “inactive”.
Then `COc1ccc(OC)c(NC(=O)c2cccc(S(=O)(=O)N3CCN(C(C)=O)CC3)c2)c1`, with “inactive”.
Take `CC(=O)N[C@H]1[C@H]([C@H](O)[C@H](O)CO)OC(C(=O)O)=C[C@@H]1O`: the Potency result is “inactive”.
Consider `Nc1nc(C23CC4CC(CC(C4)C2)C3)cs1`, for which the Potency entry was “inactive”.
Take `O=C(NC1CCCCC1)C1CCCN(S(=O)(=O)c2cccs2)C1` (configuration not stated): the Potency result was “inactive”.
The value for `CCc1nc2c(OCc3ccc(C(F)(F)F)cc3)cccn2c1N(C)C(=O)CC(C)C` was 20.6 µM (active); that for `COC(=O)CCCC1=CC2=CC(=O)C(C)(OC(=O)c3cccs3)C(=O)C2=CN1c1cccc(C#N)c1` (configuration not stated) was “inactive”; that for `COc1ccccc1NC(=O)Cn1cnc2ccc(S(=O)(=O)N3CCC(C)CC3)cc2c1=O` was 23.1 µM (active).
On to `Cc1ccc(C)c(NC(=O)C2CCCN2C(=O)OC(C)(C)C)c1` (configuration not stated), for which the Potency result is “inactive”.
The value for `COc1ccc(NC(=O)Nc2ccc3nc(C)c(C)nc3c2)cc1` was “inactive”; that for `CC1(C)CC(O)C(CCC(O)c2ccccc2)C(C)(C)N1` (configuration not stated) was “inactive”; that for `CCOC(=O)C1=C(C)NC(=S)NC1c1cccs1` (configuration not stated) was “inactive”.
With `O=C(COC(=O)c1ccco1)Nc1ccc(Cl)cn1`, the Potency entry is “inactive”.
The value for `Cc1cc(NC(=O)c2ccc(F)cc2)ccc1NC(=O)c1ccco1` was “inactive”; that for `O=C(CCNC(=O)C1CCN(S(=O)(=O)c2ccccc2)CC1)NC1CC1` was “inactive”.
The value for `CC(=O)c1c(C)n([O-])c2ccccc2[n+]1=O` was “inactive”; that for `COc1ccc(S(=O)(=O)N(C)C)cc1NC(=O)CSc1ncccn1` was 13 µM (active); that for `O=C(CSc1nnc(-c2ccco2)o1)NCC(=O)c1ccccc1` was “inactive”.
In the case of `N#Cc1ccc(COC(=O)Cn2nnc(-c3ccccc3)n2)cc1`, the Potency entry is “inactive”.
Then `O=C(NCc1ccc(F)cc1)C1CCN(C(=O)Nc2ccc(F)cc2)CC1`, with “inactive”; and `CCCCCCCNc1nc(Cl)nc(NCCO)n1`, with “inactive”; and `CCOC(=O)c1c(NC(=O)Cc2coc3ccc(CC)cc23)sc2c1CCC2`, with “inactive”.
Then `COc1ccc(C(=O)Nc2ccc3c(c2)OCO3)cc1OC`, with “inactive”; and `CCCN1C(=O)C(NC(C)=O)c2cc(OC)ccc21` (configuration not stated), with 18.4 µM (active).
Then `Cc1nc(-c2ccccc2)sc1-c1nnc(C2CC2)o1`, with “inactive”; and `Cc1ccc(OCC(=O)Nc2ccc(-c3nnc(-c4ccco4)o3)cc2)cc1`, with “inactive”.
On to `COc1ccccc1CNC(=O)CNC(=O)c1cn(-c2ccccc2OC)c(=O)c2ccccc12`, for which the Potency result is “inactive”.
In the case of `CC(=O)Nc1ccc(S(=O)(=O)NNC(=O)CCc2ccccc2)cc1`, the Potency entry is “inactive”.
With `CCCCn1nnnc1C(c1cccc(OC)c1OC)N1CCN(C/C=C/c2ccccc2)CC1` (configuration not stated), the Potency is 20.6 µM (active).
As for `O=C(OCC(=O)N1CCN(C(=O)c2ccco2)CC1)c1c(Cl)cccc1Cl`, the Potency result is “inactive”.
As to `COc1ccc([N+](=O)[O-])cc1-c1nc2ccccc2nc1-c1ccccc1`, the Potency entry was “inactive”.
Then `CC(C)Sc1ncnc2c1cnn2-c1ccccc1`, with “inactive”; and `Cc1ccc(C)c(N2CCN(Cc3nnc(-c4ccccc4)o3)CC2)c1`, with “inactive”.
In the case of `COC(=O)c1ccc(CSc2nncn2N)cc1`, the Potency result is “inactive”.
Then `O=C(Nc1cccnc1)c1noc2c1CCCCC2`, with “inactive”.
In the case of `Cc1cn([C@H]2C[C@H](O)[C@@H](/C=C/C(=O)NCCCc3ccccc3)O2)c(=O)[nH]c1=O`, the Potency result is “inactive”.
The value for `O=C1CC(C(=O)O)NC(=S)N1` (configuration not stated) was “inactive”; that for `Cc1ccc(-c2cccc([C@H]3[C@@H]4C=CC[C@@H](C)[C@@H]4C(=O)N3Cc3ccccc3)c2)cc1` was 20.6 µM (active); that for `COc1cccc2cc(C(C)N(CCCN3CCOCC3)C(=O)Nc3ccc(Cl)cc3)oc12` (configuration not stated) was 23.1 µM (active).
Regarding `Cc1cc(C)c(C#N)c(SCc2ccc3c(c2)OCO3)n1`, the Potency result was “inactive”.
The value for `COc1ccc(N(Cc2ccccc2)S(=O)(=O)c2cccc(C(=O)O)c2)cc1` was “inactive”.
Turning to `CNC[C@@H]1Oc2c(NS(C)(=O)=O)cccc2C(=O)N([C@@H](C)CO)C[C@H]1C`, the Potency result is “inactive”.
The value for `Fc1cccc2ncnc(OCc3ccccc3)c12` was “inactive”; that for `CCC1OC(c2ccc([N+](=O)[O-])cc2)=Nc2ccccc21` (configuration not stated) was “inactive”.
The value for `CCOC(=O)C1CCc2nc3ccccc3c(=O)n21` (configuration not stated) was “inactive”.
As to `CC(C)COc1ccc(C(=O)NNC(=O)CCC(=O)c2cccs2)cc1`, the Potency entry is “inactive”.
For the compound `CNC(=O)C(=O)N/N=C/c1ccccn1`, the Potency entry was “inactive”.
The value for `Cc1ccc(-n2c(=O)cc(N3CCN(Cc4ccccc4)CC3)[nH]c2=O)cc1` was “inactive”; that for `O=C(Nc1ccc(S(=O)(=O)N2CCCC2)cc1Cl)C1=COCCO1` was “inactive”; that for `COc1ccc(CCNC(=O)CCCCn2c(=O)c3ccccc3n(Cc3ccccc3)c2=O)cc1OC` was 20.6 µM (active).
The value for `COc1cccc(N(CC(=O)NC2CCCC2)C(=O)Cn2nnc(-c3ccc(C)cc3)n2)c1` was “inactive”; that for `C=CCn1c(CNS(=O)(=O)c2ccc(Br)cc2)nnc1SC` was “inactive”.
Then `Cc1cc(C)c2nc(-c3ccco3)cc(C(=O)O)c2c1`, with “inactive”; and `CCOc1ccc2nc(NCCNC(=O)C(C)(C)C)c(C)cc2c1`, with “inactive”.
Regarding `CCOC(=O)c1csc(CCNC(=O)c2oc3c(Cl)cc(C)cc3c2C)n1`, the Potency was 20.6 µM (active).
On to `N#Cc1ccc(-c2nc3c(Cl)cc(C(F)(F)F)cn3c2Cc2ccccc2C(F)(F)F)cc1`, for which the Potency result is “inactive”.
In the case of `Cc1nn(-c2ccccc2)c(Cl)c1C(=O)Nc1ccccc1`, the Potency result is “inactive”.
As for `CCCCC(CC)C(=O)Nc1ccc(Cl)cn1` (configuration not stated), the Potency result was “inactive”.
In the case of `O=C(Nc1ccn(Cc2ccccc2F)n1)c1ccc(COc2ccc(Cl)cc2Cl)o1`, the Potency was 25.9 µM (active).
The value for `O=S(=O)(NCC1CCCO1)c1cnc(Cl)c(Cl)c1` (configuration not stated) was “inactive”; that for `COc1cccc(N2C(=O)C3CCCN3C2c2ccc(F)cc2)c1` (configuration not stated) was “inactive”; that for `COc1cc(OC)cc(C(=O)NC(=S)N2CCN(c3ccc(C(F)(F)F)cc3[N+](=O)[O-])CC2)c1` was 16.4 µM (active).
For the compound `CCC(=O)N1CCC(C)(C(=O)Nc2cc(OC)c(OC)c(OC)c2)C1` (configuration not stated), the Potency result is “inactive”.
The value for `CC(=O)c1cccc(-c2cnc3c(NC=O)cc(-c4ccccc4Oc4ccccc4)cn23)c1` was 14.6 µM (active); that for `CS(=O)(=O)N1CCN(c2cccc(Cl)n2)CC1` was “inactive”; that for `CCOC(=O)c1nc(Nc2ccc(C(=O)OC)cc2)c2ccccc2n1` was 8.2 µM (active) and 20.6 µM (active).
Consider `O=C(O)CN1CCN(C(c2ccccc2)c2ccccc2)CC1`, for which the Potency result was “inactive”.
Take `O=C1CC[C@@H](C(=O)N2CSC[C@@H]2C(=O)Nc2ccc(C(F)(F)F)cc2)N1`: the Potency entry is “inactive”.
The value for `CC(C)Cc1ccc(-c2cc3nc(NCc4cccc(Cl)c4)ccn3n2)cc1` was 18.4 µM (active); that for `O=c1c(-c2cccs2)nc2cnc(Oc3ccccc3)nc2n1-c1ccccc1` was “inactive”; that for `O=C(O[C@H]1[C@H](Cc2ccccc2)NS(=O)(=O)[C@H]2C[C@@H]3C=C[C@]12O3)c1ccc([N+](=O)[O-])cc1` was “inactive”.
Regarding `O=C(NCc1ccc(Cl)cc1)NCc1ccc(Cl)cc1`, the Potency result was “inactive”.
For the compound `COc1ccc(-c2noc(-c3ccc(N4CCN(c5ccccc5)CC4)c([N+](=O)[O-])c3)n2)cc1OC`, the Potency is 7.31 µM (active).
Consider `O=C(COC(=O)c1n[nH]c2ccccc12)NCc1ccccc1`, for which the Potency entry is “inactive”.
With `CCN(CC)S(=O)(=O)c1ccc2c(c1)N(CC(=O)NCc1ccccc1)C(=O)CS2`, the Potency entry is “inactive”.
Consider `COc1ccc(C23NCCN2C(=O)c2ccccc23)cc1` (configuration not stated), for which the Potency result is “inactive”.
The value for `COc1ccccc1Nc1nc(N)nc(CSC(=S)N2CCOCC2)n1` was “inactive”; that for `COc1ccc(CCN2C(=O)c3[nH]nc(-c4ccccc4O)c3C2c2ccc(C)cc2)cc1OC` (configuration not stated) was 18.4 µM (active).
Take `Cc1cc(Oc2ccccc2)nc(N2CCOCC2)n1`: the Potency entry is “inactive”.
For the compound `CC1(OC(=O)CCc2ccccc2)C(=O)C=C2C=C(c3ccc(C#N)cc3)N(CCc3ccccn3)C=C2C1=O` (configuration not stated), the Potency entry is “inactive”.
The value for `O=S(=O)(NCCc1nnc2ccc(SCc3ccc(Cl)cc3Cl)nn12)c1ccccc1` was 14.6 µM (active); that for `Cc1ccc(S(=O)(=O)NCCc2nnc3ccc(SCc4cccnc4)nn23)cc1` was “inactive”.
The value for `COc1cccc(-c2nn(C)c3sc(C(=O)N4CCN(c5ccccc5)CC4)cc23)c1` was 23.1 µM (active); that for `Cc1ccc(C(=O)N(CN2CCCC2=O)c2ccc(F)cc2)cc1` was “inactive”.
Take `COc1ccc(CN(C)C(=O)Cc2c[nH]c3ccccc23)c(OC)c1OC`: the Potency result was “inactive”.
Take `O=S1(=O)C[C@@H](N2CCN(CCO)CC2)[C@H](COCc2ccccc2)N1`: the Potency entry was “inactive”.
Consider `CC(=O)c1ccc(NC(=O)C(C)N(C)CC(=O)Nc2ccccc2Cl)cc1` (configuration not stated), for which the Potency result was “inactive”.
The value for `CCOc1ccc(CN2CCN(Cc3ccon3)CC2CCO)cc1` (configuration not stated) was “inactive”.
With `COC(=O)c1sccc1NC(=S)Nc1ccc(C)cc1`, the Potency entry was “inactive”.
As to `CCOc1ccc(N/C=C/C(=O)c2ccccc2)cc1`, the Potency entry was “inactive”.
Then `CCOC(=O)N1CCN(CC(=O)Nc2ccc(F)cc2)CC1`, with “inactive”.
The value for `CC(=O)Oc1cccc(N2C(=O)C3CC=C(Cl)CC3C2=O)c1` (configuration not stated) was “inactive”.
The value for `Cc1cccc([C@H]2[C@@H]3C=CC[C@@H](C)[C@@H]3C(=O)N2Cc2ccccc2)c1` was 14.6 µM (active); that for `Cc1nc2ccccc2n1CC(=O)N/N=C/c1cccnc1` was “inactive”; that for `COc1cccc(OC)c1CN(C)C(=O)c1cnccc1C(F)(F)F` was “inactive”.
